SUMO HTRF inh – inhibitors of in vitro SUMOylation cascade, primary screen, biochemical, HTRF, uHTS; SUMO-conjugating enzyme UBC9 (Homo sapiens), P63279; HTRF SUMOylation assay, SAE1/SAE2 + UBC9; inhibition, % at 35 µM; hit rate 0.36% among 290,000; in the data active means inhibition above about 50%, passing the limit was not always enough
Target sequence (P63279 whole entry, looked up): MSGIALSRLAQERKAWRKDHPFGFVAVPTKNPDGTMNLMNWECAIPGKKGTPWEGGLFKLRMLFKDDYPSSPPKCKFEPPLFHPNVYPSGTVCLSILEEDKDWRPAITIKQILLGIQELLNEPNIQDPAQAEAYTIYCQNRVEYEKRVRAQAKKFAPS
CASP6 VEID inh – human caspase-6 inhibitors, primary screen, biochemical, VEID-R110 fluorescence, single point, set 2 | purified caspase-6, Z-VEID-R110 cleavage fluorescence | P55212 | AID 686996, 2013 | hit rate 0.53% among 350,000 | inhibition, % at 12.5 µM;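 active means mean inhibition across replicates at least about 35%, with every replicate also reaching that limit, limit read from the data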;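 further: 0% = median of neutral control wells and 100% = no fluorescence left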
Target sequence (P55212 24-179 limits assumed): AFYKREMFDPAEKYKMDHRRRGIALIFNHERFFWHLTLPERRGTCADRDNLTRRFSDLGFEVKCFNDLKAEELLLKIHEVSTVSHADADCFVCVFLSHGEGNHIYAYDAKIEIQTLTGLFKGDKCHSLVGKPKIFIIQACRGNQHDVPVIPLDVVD
Target sequence (P55212 194-293 limits assumed): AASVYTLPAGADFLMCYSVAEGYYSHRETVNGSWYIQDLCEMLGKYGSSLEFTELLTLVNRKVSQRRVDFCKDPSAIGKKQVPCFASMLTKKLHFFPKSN
NSD2 HMT inh – NSD2 histone methyltransferase inhibitors, primary screen, biochemical, AlphaScreen, single concentration, set 2. Histone-lysine N-methyltransferase NSD2 (Homo sapiens), O96028. NSD2 peptide methylation, 120 min. inhibition, % at 12.5 µM. hit rate 0.54% among 310,000. AID 743445, 2014; in the data active means inhibition above about 50%
SIRT5 inh – SIRT5 desuccinylase inhibitors, primary screen, biochemical, fluorescence imaging, single point, set 5. NAD-dependent protein deacylase sirtuin-5, mitochondrial (Homo sapiens), Q9NXA8. Purified SirT5, succinyl-peptide AMC, trypsin-coupled fluorescence. inhibition, % at 15 µM. hit rate 1.1% among 330,000; in the data active means inhibition above about 15%
Starred values were filed as active, the others as inactive; · = not tested or not shown; ! = a repeat was not active. In the library only some 1.6% were active in any assay of this set; here they are far more common.

SMILES | SUMO HTRF inh | CASP6 VEID inh | NSD2 HMT inh | SIRT5 inh
Cn1cnc(CCNC(=O)C[C@@H]2CC[C@@H]3[C@H](COC[C@@H](O)CN3C(=O)Nc3ccc(Cl)cc3)O2)c1 | · | 2 | · | 19*
CCC(=O)N1C[C@@H](O)COC[C@H]2O[C@@H](CC(=O)NC)CC[C@@H]21 | · | -4 | · | -2
COc1ccc(CCNC(=O)C2CCN(S(=O)(=O)c3ccc4nc5c(c(C(=O)O)c4c3)CCCC5)CC2)cc1OC | 23 | 14 | 1 | -4
C[C@H](CO)N1C[C@H](C)[C@@H](CN(C)Cc2ccc(Cl)c(Cl)c2)OCCCC[C@H](C)Oc2ccc(NS(=O)(=O)c3cccs3)cc2C1=O | · | -2 | · | 19*
CCNC(=O)CCSc1nnc(-c2ccncc2)o1 | 5 | 2 | -4 | 20*
O=C(N=C1SC2CS(=O)(=O)CC2N1c1ccccc1F)C1CCCCC1 (stereo unspecified) | -1 | -2 | 6 | -4
Cc1coc2c(C)c3oc(=O)c(CCC(=O)N[C@@H](C)C(=O)N[C@@H](Cc4ccccc4)C(=O)O)c(C)c3cc12 | 17 | 16 | · | 26*
COc1ccc(CNC(=O)c2c(N)n(CCCN3CCOCC3)c3nc4ccccc4nc23)cc1 | 94 | · | -17 | ·
COc1ccccc1-c1ccc2n(c1=O)C[C@H]1[C@H](CO)[C@@H](C(=O)N3CCCCC3)[C@@H]2N1CC1CC1 | · | 2 | · | -4
O=C(O)c1ccccc1Nc1cc(Cl)c2nonc2c1[N+](=O)[O-] | 7 | 3 | 45 | 3
O=c1c2ccccc2oc2cc(NCCCN3CCOCC3)ccc12 | 55* | -1 | · | ·
C[C@H](CO)N1C[C@H](C)[C@@H](CN(C)C(=O)c2cccnc2)Oc2cc(-c3cccc(C#N)c3)ccc2S1(=O)=O | · | 0 | · | -4
CN(CC(=O)N1CCN(C2CCCCC2)CC1)S(=O)(=O)c1cccc2nsnc12 | 2 | -1 | -3 | 22*
CC(C)NC(=O)Nc1ccc2c(c1)C(=O)N([C@H](C)CO)C[C@H](C)[C@H](CN(C)C(=O)Cc1ccccc1)OCCCC[C@H](C)O2 | · | -2 | · | 19*
Oc1ccc(/C=N/Nc2cc(N3CCCC3)nc(N3CCCC3)n2)cc1O | 63* | 17 | 110* | -1
CCS(=O)(=O)C1=NN2C(=N)/C(=C\c3ccc(OS(=O)(=O)c4ccccc4)cc3)C(=O)N=C2S1 | 5 | · | 17 | ·
CC1Cc2ccccc2N1C(=S)NC(=O)c1ccco1 (stereo unspecified) | 0 | 2 | 2 | 1
Cc1ccc(C(=O)NCC(c2ccco2)N2CCc3ccccc32)cc1C (stereo unspecified) | · | -3 | -4 | -2
C[C@H]1CN([C@@H](C)CO)S(=O)(=O)c2ccc(/C=C/c3ccccc3)cc2O[C@@H]1CN(C)Cc1ccc(C(=O)O)cc1 | · | 2 | · | 25*
CN(C)C(=O)c1ccc(-c2ccc(C3[C@@H]4CN(C(=O)Cc5ccccc5)C[C@H]3N4)cc2)cc1 (stereo partly specified) | · | 0 | · | 17*!
COc1ccccc1CN(C)C[C@@H]1OCc2ccccc2-c2c(n(C)c3ccccc23)C(=O)N([C@H](C)CO)C[C@@H]1C | · | 1 | · | 0
CCO[C@@H]1OC(C(=O)N2CCN(Cc3ccccc3)CC2)=C[C@H](c2ccc3c(c2)OCO3)[C@H]1CCCO | · | -3 | · | -1
Cc1cc(C)cc(N(CC(=O)N2CCCCCC2)S(C)(=O)=O)c1 | 6 | 36* | -1 | 3
CCOc1ccc(N=Nc2ccc(O)c3ncccc23)cc1 | -31 | 3 | 0 | -4
O=C(NCC1CCCO1)C(c1cccs1)N(Cc1cccs1)C(=O)c1ccc(-c2ccccc2)[nH]1 (stereo unspecified) | -11 | 4 | 1 | 0
SMILES | SUMO HTRF inh | CASP6 VEID inh | NSD2 HMT inh | SIRT5 inh
C=CCNC(=O)COc1c(C)ccc(C)c1C | 0 | -3 | 1 | 23*
O=C(N/N=C/C=C\c1ccco1)c1ccccn1 | 36 | 37* | -3 | 4
O=c1c2ccccc2nc2c3ccccc3c(NCc3cccnc3)nn12 | 27 | -1 | -2 | 3
O=C(CN1CCN(S(=O)(=O)c2ccc(Cl)cc2)CC1)c1ccc(O)c(O)c1 | -12 | · | 121* | ·
N=c1c(S(=O)(=O)c2ccccc2)cc2c(=O)n3ccccc3nc2n1Cc1ccco1 | 50* | · | -4 | ·
C[C@@H]1CCCCO[C@H](CN(C)Cc2ccc(Cl)c(Cl)c2)[C@@H](C)CN([C@H](C)CO)C(=O)c2cc(NC(=O)c3ccncc3)ccc2O1 | · | 0 | · | 0
Oc1ccc2ccccc2c1C=NC12CN3CCN(CN(C3)C1)C2 | 12 | · | 113* | ·
O=C(N/C(=C\c1ccco1)C(=O)N1CCCCC1)c1ccc([N+](=O)[O-])cc1 | · | -4 | 1 | 17*
COc1cc(/C=C(\C(=O)O)c2ccc(S(=O)(=O)N3CCCC3)s2)cc(OC)c1 | · | 41* | 4 | 0
COc1cc(/C=C2/C(=O)NN(c3ccc(F)cc3)C2=O)cc(Cl)c1O | -16 | 14 | 26 | -3
C[C@@H]1CCCCO[C@@H](CN(C)Cc2ccc(Cl)c(Cl)c2)[C@@H](C)CN([C@H](C)CO)C(=O)c2cc(NC(=O)c3ccncc3)ccc2O1 | · | 0 | · | 15*
CO[C@H]1CN(C)C(=O)c2cc(NC(=O)Nc3cc(F)ccc3F)ccc2OC[C@@H](C)N(C(=O)c2ccccn2)C[C@H]1C | · | 2 | · | 0

Screening data: PubChem BioAssay, several laboratories
